# Unmarked numbers belong to inactive results.
# Tests used:
# Assay in all cases: log2 ratio of Biotin-Ahx-Ub-VS probe labelling (fragment/DMSO); higher = less target engagement (more negative = stronger competition), active = hit call of the paper (q ≤ 0.05, log2 ratio ≤ -1)
# Details in all cases: compound concentration: 200 uM; treatment time: 3 h
# USP9X = USP9X (UniProt Q93008)
# How it was run: (§1)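 HEK293T lysate (495 µg per sample, in Tris/CHAPS/IGEPAL buffer with protease inhibitors) was exposed in triplicate for 3 h to fragment at 200 µM or to vehicle, then to Biotin-Ahx-Ub-VS at 0.5 µM final for 1 h. Labelled DUBs were enriched on NeutrAvidin, digested with LysC and trypsin, and analysed by diaPASEF LC-MS/MS. Spectronaut label-free quantities were normalised to the global median, and values are average log2 ratios of fragment over vehicle from an unpaired t-test. Only proteins with ≥2 unique peptides were used.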
# UniProt O00487 = target: UniProt O00487
# How it was run: as §1
# UniProt O00507 = target: UniProt O00507
# UniProt O00507, sequence (O00507 whole entry): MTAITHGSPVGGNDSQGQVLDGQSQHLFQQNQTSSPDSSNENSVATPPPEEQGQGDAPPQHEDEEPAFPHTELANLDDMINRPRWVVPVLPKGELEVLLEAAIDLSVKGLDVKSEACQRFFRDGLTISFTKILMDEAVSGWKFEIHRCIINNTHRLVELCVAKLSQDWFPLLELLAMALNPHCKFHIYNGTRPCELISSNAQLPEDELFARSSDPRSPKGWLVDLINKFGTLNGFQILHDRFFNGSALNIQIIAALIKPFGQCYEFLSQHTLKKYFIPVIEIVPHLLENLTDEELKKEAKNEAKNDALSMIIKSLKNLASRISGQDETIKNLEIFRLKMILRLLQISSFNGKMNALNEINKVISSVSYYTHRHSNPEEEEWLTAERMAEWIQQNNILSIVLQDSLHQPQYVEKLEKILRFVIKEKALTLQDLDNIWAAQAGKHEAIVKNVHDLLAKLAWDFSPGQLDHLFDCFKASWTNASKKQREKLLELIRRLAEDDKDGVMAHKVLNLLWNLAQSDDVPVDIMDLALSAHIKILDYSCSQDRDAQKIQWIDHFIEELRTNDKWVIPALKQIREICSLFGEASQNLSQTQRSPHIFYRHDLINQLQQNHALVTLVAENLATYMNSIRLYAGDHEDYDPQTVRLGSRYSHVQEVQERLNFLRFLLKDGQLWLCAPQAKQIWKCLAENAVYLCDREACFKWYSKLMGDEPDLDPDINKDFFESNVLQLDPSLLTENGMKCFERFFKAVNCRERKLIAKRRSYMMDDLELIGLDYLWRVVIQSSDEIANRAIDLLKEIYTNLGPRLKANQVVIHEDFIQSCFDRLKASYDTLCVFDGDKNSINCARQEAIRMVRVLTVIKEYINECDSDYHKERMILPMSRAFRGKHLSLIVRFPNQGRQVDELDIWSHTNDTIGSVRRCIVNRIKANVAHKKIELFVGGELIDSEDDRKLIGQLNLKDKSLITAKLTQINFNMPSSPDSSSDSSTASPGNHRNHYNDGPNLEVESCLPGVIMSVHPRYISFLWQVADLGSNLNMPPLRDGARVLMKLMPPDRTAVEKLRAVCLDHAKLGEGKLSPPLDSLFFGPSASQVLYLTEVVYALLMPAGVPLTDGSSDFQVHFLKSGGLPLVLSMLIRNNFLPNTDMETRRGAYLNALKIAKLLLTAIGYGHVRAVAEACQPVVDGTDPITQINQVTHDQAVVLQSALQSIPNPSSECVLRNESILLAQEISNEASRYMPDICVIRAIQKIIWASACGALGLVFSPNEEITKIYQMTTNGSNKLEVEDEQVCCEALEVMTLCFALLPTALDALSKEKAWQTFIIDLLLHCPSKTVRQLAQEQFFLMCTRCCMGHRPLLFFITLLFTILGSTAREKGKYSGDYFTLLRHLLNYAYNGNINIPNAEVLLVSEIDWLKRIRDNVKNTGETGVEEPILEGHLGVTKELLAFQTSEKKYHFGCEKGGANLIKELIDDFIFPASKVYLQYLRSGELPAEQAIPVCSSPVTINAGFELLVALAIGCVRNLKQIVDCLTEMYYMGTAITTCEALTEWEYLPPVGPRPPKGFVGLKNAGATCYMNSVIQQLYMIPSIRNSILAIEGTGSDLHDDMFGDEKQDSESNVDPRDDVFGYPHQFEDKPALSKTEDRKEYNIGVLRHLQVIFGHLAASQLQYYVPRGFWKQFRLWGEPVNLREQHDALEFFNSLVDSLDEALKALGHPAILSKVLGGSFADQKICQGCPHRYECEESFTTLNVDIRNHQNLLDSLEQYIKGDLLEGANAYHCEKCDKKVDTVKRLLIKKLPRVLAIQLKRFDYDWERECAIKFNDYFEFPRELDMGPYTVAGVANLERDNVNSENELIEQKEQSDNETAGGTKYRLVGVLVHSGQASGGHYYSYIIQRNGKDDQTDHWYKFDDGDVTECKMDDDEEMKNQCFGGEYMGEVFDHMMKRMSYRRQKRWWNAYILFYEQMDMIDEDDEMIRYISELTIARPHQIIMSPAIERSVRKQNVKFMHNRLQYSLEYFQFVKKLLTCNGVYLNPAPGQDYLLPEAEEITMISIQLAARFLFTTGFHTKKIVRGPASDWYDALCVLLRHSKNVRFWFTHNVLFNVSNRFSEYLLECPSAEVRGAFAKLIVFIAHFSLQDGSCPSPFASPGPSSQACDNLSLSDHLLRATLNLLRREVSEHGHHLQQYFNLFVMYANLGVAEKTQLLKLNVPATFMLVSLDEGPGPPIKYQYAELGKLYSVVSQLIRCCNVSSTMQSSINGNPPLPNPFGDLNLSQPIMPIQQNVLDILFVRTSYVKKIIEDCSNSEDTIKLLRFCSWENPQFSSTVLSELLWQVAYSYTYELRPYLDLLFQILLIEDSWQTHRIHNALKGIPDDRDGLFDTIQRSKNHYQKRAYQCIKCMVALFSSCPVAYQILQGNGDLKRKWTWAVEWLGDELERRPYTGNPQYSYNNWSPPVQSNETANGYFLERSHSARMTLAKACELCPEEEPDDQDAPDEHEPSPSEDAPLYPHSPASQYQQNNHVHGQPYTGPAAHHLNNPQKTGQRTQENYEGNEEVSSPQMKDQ
# How it was run: as §1
# UniProt P51784 = target: UniProt P51784
# How it was run: as §1
# UniProt Q5T2D3 = target: T1, UniProt Q5T2D3
# T1 sequence (whole entry): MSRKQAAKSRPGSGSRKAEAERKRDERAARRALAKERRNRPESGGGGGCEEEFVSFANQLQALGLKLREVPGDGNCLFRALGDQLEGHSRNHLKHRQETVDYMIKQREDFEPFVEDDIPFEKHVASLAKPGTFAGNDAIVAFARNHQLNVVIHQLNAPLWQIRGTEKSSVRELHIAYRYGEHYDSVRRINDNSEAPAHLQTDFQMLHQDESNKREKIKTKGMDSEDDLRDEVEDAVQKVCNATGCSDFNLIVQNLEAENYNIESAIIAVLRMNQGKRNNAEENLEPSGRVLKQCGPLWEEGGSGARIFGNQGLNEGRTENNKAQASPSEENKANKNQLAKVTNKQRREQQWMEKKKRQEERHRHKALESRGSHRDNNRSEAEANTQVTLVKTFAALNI
# How it was run: as §1
# UniProt Q8TE49 = target: T2, UniProt Q8TE49
# T2 sequence (whole entry): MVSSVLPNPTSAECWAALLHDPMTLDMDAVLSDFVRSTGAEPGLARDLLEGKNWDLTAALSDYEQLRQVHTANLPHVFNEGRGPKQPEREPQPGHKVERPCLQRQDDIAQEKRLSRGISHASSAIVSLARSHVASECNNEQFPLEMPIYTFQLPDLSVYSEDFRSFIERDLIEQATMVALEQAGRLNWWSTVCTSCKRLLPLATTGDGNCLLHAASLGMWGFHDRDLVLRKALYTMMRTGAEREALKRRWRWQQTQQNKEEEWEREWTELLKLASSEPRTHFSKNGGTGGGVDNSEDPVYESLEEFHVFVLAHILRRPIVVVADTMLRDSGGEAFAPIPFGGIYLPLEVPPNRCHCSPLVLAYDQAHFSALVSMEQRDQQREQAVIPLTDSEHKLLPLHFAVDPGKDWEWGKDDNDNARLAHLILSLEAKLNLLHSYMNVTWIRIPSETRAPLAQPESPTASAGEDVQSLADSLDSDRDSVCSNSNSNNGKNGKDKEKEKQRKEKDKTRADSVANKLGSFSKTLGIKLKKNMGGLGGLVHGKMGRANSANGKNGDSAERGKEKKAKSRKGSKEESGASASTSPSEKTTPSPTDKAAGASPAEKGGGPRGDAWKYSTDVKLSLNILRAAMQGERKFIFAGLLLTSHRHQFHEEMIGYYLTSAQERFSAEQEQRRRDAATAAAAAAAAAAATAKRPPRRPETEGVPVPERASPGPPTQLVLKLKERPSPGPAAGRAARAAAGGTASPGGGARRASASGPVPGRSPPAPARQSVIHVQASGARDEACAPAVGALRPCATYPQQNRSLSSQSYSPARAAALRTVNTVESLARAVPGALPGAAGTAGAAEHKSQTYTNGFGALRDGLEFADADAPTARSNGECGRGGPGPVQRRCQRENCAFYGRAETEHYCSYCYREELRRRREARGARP
# How it was run: as §1
# UniProt Q9P2H5 = target: T3, UniProt Q9P2H5
# T3 sequence (whole entry): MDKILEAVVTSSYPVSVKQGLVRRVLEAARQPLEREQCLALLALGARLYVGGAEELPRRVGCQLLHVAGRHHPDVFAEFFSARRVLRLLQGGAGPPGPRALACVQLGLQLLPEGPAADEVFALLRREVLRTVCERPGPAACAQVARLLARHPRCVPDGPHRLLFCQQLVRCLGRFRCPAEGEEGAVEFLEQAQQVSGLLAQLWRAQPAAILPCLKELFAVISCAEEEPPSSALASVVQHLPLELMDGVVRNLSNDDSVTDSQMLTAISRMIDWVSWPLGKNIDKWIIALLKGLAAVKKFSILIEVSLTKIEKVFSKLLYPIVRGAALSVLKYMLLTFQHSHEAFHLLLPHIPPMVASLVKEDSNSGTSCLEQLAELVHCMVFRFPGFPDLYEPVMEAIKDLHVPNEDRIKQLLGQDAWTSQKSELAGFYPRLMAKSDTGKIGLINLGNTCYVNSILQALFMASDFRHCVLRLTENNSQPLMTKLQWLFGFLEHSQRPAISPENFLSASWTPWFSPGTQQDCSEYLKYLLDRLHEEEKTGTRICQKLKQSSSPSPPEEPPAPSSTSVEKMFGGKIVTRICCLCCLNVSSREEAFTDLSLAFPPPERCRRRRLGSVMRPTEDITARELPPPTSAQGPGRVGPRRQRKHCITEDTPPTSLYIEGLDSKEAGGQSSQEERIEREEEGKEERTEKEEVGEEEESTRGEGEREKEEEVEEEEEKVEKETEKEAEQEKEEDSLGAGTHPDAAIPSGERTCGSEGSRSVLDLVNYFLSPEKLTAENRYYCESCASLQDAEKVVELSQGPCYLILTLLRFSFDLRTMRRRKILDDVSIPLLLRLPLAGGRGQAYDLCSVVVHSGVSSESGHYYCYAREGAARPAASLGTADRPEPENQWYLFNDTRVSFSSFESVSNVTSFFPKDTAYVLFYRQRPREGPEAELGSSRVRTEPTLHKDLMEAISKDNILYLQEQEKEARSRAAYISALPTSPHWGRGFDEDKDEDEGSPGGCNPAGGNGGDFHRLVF
# How it was run: as §1
# UniProt Q9UGI0 = target: T4, UniProt Q9UGI0
# T4 sequence (whole entry): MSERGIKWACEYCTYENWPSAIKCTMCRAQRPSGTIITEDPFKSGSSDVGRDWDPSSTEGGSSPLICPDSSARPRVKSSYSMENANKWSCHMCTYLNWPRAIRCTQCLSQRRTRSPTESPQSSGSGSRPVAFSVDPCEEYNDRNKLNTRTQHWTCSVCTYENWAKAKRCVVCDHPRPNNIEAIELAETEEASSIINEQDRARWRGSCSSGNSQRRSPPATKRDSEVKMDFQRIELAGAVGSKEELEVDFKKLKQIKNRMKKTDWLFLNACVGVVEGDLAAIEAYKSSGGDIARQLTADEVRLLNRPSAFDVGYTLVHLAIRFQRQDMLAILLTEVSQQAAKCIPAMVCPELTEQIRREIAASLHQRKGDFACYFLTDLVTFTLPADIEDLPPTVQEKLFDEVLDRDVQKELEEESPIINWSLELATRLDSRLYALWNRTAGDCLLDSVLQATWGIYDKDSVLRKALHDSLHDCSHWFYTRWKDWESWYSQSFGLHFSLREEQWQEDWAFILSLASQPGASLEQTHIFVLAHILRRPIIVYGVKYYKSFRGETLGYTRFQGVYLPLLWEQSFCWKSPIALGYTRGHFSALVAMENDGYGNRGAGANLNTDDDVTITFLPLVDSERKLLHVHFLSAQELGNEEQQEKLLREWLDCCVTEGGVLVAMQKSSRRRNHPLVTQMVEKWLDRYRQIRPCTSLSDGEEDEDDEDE
# How it was run: as §1
# YOD1 = target: T5, YOD1 (UniProt Q5VVQ6)
# T5 sequence (whole entry): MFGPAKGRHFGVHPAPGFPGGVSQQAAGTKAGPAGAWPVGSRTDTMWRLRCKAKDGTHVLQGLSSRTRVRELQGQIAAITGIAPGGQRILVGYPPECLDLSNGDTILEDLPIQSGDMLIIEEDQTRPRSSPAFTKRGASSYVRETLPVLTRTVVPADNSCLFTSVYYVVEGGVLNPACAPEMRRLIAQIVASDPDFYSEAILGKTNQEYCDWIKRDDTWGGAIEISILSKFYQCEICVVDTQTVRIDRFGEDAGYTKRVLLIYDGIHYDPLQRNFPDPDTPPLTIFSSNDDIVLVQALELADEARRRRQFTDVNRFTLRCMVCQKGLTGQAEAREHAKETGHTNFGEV
# How it was run: as §1
# USP9X, sequence (Q93008 whole entry, the tested form may be a part): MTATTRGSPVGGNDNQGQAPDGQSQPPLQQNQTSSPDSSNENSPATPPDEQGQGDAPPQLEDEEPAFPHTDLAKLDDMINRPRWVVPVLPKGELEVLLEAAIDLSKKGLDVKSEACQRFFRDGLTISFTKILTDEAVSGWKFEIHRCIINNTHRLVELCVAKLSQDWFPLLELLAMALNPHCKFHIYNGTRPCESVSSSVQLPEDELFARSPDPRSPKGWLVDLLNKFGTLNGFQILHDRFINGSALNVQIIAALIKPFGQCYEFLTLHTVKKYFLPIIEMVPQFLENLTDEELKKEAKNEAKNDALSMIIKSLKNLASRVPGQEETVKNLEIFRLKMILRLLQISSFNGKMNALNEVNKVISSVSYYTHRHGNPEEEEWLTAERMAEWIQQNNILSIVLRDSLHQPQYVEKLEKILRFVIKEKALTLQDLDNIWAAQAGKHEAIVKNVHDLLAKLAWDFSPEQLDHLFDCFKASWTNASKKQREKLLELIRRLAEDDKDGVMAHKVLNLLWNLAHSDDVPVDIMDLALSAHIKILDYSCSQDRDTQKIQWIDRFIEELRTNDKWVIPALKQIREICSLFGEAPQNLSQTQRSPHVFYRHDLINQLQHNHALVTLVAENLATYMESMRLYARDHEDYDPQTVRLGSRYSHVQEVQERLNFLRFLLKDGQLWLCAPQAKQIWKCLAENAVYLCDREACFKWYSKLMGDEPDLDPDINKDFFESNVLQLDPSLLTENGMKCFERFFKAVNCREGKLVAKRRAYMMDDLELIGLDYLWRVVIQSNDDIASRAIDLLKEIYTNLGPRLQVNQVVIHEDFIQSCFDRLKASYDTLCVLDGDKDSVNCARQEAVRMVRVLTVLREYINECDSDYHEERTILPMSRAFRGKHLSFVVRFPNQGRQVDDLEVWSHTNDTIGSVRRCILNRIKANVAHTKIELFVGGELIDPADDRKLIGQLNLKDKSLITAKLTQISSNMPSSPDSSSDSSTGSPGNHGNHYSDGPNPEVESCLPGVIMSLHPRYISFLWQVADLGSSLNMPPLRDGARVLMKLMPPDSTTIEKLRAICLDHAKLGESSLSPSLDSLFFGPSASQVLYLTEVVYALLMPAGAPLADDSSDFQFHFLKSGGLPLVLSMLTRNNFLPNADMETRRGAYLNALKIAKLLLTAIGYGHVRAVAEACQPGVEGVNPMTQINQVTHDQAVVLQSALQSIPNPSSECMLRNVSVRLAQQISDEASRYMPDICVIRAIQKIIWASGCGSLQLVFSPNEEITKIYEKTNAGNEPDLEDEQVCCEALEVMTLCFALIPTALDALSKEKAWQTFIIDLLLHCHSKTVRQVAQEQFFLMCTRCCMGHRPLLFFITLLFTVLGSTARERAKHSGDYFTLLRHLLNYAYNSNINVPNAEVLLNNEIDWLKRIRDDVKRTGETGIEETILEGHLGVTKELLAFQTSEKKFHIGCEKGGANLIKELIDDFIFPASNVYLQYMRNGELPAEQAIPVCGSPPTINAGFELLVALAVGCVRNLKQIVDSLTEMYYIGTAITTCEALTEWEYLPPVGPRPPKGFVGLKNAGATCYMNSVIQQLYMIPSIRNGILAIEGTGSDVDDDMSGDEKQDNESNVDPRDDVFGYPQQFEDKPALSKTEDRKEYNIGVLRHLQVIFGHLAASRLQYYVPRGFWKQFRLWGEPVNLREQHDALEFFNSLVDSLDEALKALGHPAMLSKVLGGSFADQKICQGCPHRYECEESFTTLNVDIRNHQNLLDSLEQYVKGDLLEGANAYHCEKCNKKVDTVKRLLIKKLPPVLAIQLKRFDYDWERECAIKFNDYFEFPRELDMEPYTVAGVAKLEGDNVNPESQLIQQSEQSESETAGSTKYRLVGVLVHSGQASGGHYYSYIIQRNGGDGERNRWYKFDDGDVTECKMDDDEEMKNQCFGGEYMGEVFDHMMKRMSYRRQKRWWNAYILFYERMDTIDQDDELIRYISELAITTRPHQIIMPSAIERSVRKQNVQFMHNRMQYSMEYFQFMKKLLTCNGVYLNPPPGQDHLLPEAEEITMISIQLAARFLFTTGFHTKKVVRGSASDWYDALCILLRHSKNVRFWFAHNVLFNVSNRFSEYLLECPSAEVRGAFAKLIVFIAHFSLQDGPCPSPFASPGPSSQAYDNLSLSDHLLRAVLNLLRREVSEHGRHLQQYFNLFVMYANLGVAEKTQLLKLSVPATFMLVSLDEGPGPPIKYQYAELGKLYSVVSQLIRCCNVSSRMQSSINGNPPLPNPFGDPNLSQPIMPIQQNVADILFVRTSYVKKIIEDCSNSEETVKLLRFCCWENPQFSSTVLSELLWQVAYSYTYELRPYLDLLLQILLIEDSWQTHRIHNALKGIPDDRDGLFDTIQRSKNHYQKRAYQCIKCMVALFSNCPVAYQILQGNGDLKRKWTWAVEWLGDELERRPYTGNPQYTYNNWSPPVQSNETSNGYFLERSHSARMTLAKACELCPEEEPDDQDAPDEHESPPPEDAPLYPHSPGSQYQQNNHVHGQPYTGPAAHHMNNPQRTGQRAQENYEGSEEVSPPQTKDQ
smiles,measurement,setting,value
CC(=O)Nc1ccc(NC(=O)CCl)cc1,log2 ratio of Biotin-Ahx-Ub-VS probe labelling,USP9X,-0.118
same,log2 ratio of Biotin-Ahx-Ub-VS probe labelling,UniProt O00487,-0.167
same,log2 ratio of Biotin-Ahx-Ub-VS probe labelling,UniProt O00507,-0.353
same,log2 ratio of Biotin-Ahx-Ub-VS probe labelling,UniProt P51784,0.016
same,log2 ratio of Biotin-Ahx-Ub-VS probe labelling,UniProt Q5T2D3,-0.228
same,log2 ratio of Biotin-Ahx-Ub-VS probe labelling,UniProt Q8TE49,-0.811
same,log2 ratio of Biotin-Ahx-Ub-VS probe labelling,UniProt Q9P2H5,-0.0361
same,log2 ratio of Biotin-Ahx-Ub-VS probe labelling,UniProt Q9UGI0,-1.31 (active)
same,log2 ratio of Biotin-Ahx-Ub-VS probe labelling,YOD1,-0.229

# From the supplement of paper PMC11732987, “Enantioselective OTUD7B fragment discovery through chemoproteomics screening and high-throughput optimisation” (Communications Chemistry, 2025)
